About 2,000 (36%) of roughly 5,500 compounds were called active. About 18% were inconclusive and are not listed. Rule as the data show it: active = normalized growth mostly below about 0.91 (no sharp cut-off); inconclusive = no clear call, values can overlap the other calls; inactive = mostly above about 0.92. The list shows a part of the results.
Test: chemical genetic growth profiling, strain panel (AID 1159580);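 also: tested at 20 µM; growth read once vehicle control cultures reached saturation at 30 °C; 1 = growth at the plate median or of vehicle wells; lower values mean less growth of the strain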
Settings: growth OD
[1] = S. cerevisiae deletion strains, locus YAL013W, strain DEP1, active compounds read low
[2] = S. cerevisiae deletion strains, locus YBR229C, strain ROT2, active compounds read low
[3] = S. cerevisiae deletion strains, locus YDL101C, strain DUN1, active compounds read low
[4] = S. cerevisiae deletion strains, locus YDR150W, strain NUM1, active compounds read low
[5] = S. cerevisiae deletion strains, locus YEL061C, strain CIN8, active compounds read low
[6] = S. cerevisiae deletion strains, locus YGR078C, strain PAC10, active compounds read low
[7] = S. cerevisiae deletion strains, locus YHR030C, strain SLT2, active compounds read low
[8] = S. cerevisiae deletion strains, locus YHR087W, strain rtc3, active compounds read low
[9] = S. cerevisiae deletion strains, locus YJR043C, strain POL32, active compounds read low
[10] = S. cerevisiae deletion strains, locus YJR075W, strain HOC1, active compounds read low
[11] = S. cerevisiae deletion strains, locus YKL190W, strain CNB1, active compounds read low
[12] = S. cerevisiae deletion strains, locus YLR039C, strain RIC1, active compounds read low
[13] = S. cerevisiae deletion strains, locus YLR058C, strain SHM2 (second series), active compounds read low
[14] = S. cerevisiae deletion strains, locus YLR085C, strain ARP6, active compounds read low
[15] = S. cerevisiae deletion strains, locus YLR262C, strain YPT6, active compounds read low
[16] = S. cerevisiae deletion strains, locus YML094W, strain GIM5, active compounds read low
[17] = S. cerevisiae deletion strains, locus YMR219W, strain ESC1, active compounds read low
[18] = S. cerevisiae deletion strains, locus YMR263W, strain SAP30, active compounds read low
[19] = S. cerevisiae deletion strains, locus YMR307W, strain GAS1, active compounds read low
[20] = S. cerevisiae deletion strains, locus YNL153C, strain GIM3, active compounds read low
[21] = S. cerevisiae deletion strains, locus YNL298W, strain CLA4 (second series), active compounds read low
[22] = S. cerevisiae deletion strains, locus YNL322C, strain KRE1, active compounds read low
[23] = S. cerevisiae deletion strains, locus YNR030W, strain Alg12, active compounds read low
[24] = S. cerevisiae deletion strains, locus YPL055C, strain LGE1, active compounds read low
[25] = S. cerevisiae deletion strains, locus YPL241C, strain CIN2, active compounds read low
[26] = S. cerevisiae deletion strains, locus YPR135W, strain CTF4, active compounds read low
[27] = S. cerevisiae strains, strain wild type, active compounds read low
[28] = S. cerevisiae deletion strains, locus YCL061C, strain MRC1, active compounds read low
[29] = S. cerevisiae deletion strains, locus YNL128W, strain TEP1, active compounds read low

Measured: normalized growth

N#CCC(=O)N(Cc1ccccc1F)C(=O)NC1CCCCC1
inactive: [1] 0.993 | [2] 1.01 | [3] 0.994 | S. cerevisiae deletion strains, locus YDL134C, strain PPH21, active compounds read low 0.98 | [4] 0.997 | [5] 1 | [6] 0.994 | S. cerevisiae deletion strains, locus YGR229C, strain SMI1, active compounds read low 0.987 | [7] 0.957 | [8] 0.974 | [9] 0.994 | [10] 0.963 | [11] 1 | [12] 0.915 | [13] 1 | [14] 0.989 | [15] 0.935 | [16] 0.996 | [17] 0.998 | [18] 1 | [19] 0.913 | [20] 0.988 | [21] 1.01 | [22] 1.01 | [23] 0.986 | [24] 1.01 | [25] 0.994 | [26] 0.866 | [27] 0.997

COC(=O)c1cccc([N+](=O)[O-])c1-c1c(C(=O)OC)cccc1[N+](=O)[O-]
inactive: [1] 0.995 | [2] 1.01 | [28] 1.03 | [3] 1.03 | [4] 1.02 | [5] 0.983 | [6] 1.03 | [7] 1.06 | [8] 0.997 | [9] 1.01 | [10] 0.981 | [12] 0.994 | [13] 0.999 | [14] 1.03 | [15] 0.97 | [16] 0.988 | [17] 0.99 | [18] 1.03 | [19] 0.971 | [29] 0.999 | [20] 1.03 | [21] 1.02 | [22] 1 | [23] 1.03 | S. cerevisiae deletion strains, locus YOL006C, strain TOP1, active compounds read low 1.08 | [24] 0.974 | [25] 1 | [26] 1.06 | [27] 1.02

O=C(O)c1cccc([N+](=O)[O-])c1C(=O)Nc1ccc(F)cc1
active: [12] 1.22 [resistant] | [15] 1.19 [resistant]
inactive: [1] 1.01 | [2] 0.996 | [28] 1.01 | [3] 1.01 | [4] 1.03 | [5] 0.98 | [6] 1.01 | [7] 1.1 | [8] 0.965 | [9] 1 | [10] 1.01 | [11] 0.986 | [13] 0.991 | [14] 1 | [16] 1.01 | [17] 0.998 | [18] 0.996 | [19] 0.932 | [29] 0.984 | [20] 1.01 | [21] 0.97 | [22] 1.02 | [23] 0.996 | [24] 0.979 | [25] 1.04 | [26] 1.04

Cc1oc(C(C)(C)C)cc1-c1cc(NC(=O)c2ccccc2)n[nH]1
inactive: S. cerevisiae deletion strains, locus YAR019C, strain CDC15, active compounds read low 0.965 | S. cerevisiae deletion strains, locus YBL105C, strain PKC1, active compounds read low 0.98 | S. cerevisiae deletion strains, locus YBR135W, strain CKS1, active compounds read low 0.974 | S. cerevisiae deletion strains, locus YBR136W, strain MEC1, active compounds read low 0.975 | S. cerevisiae deletion strains, locus YBR160W, strain CDC28, active compounds read low 0.97 | S. cerevisiae deletion strains, locus YDL017W, strain CDC7, active compounds read low 0.99 | S. cerevisiae deletion strains, locus YDL028C, strain MPS1, active compounds read low 0.948 | [3] 0.994 | S. cerevisiae deletion strains, locus YDL108W, strain KIN28, active compounds read low 0.972 | S. cerevisiae deletion strains, locus YDL132W, strain cdc53, active compounds read low 0.993 | S. cerevisiae deletion strains, locus YDL214C, strain PRR2, active compounds read low 0.913 | S. cerevisiae deletion strains, locus YDR052C, strain DBF4, active compounds read low 0.984 | S. cerevisiae deletion strains, locus YDR054C, strain cdc34, active compounds read low 0.966 | S. cerevisiae deletion strains, locus YDR226W, strain ADK1, active compounds read low 0.962 | S. cerevisiae deletion strains, locus YDR477W, strain SNF1, active compounds read low 0.924 | S. cerevisiae deletion strains, locus YER123W, strain YCK3, active compounds read low 0.885 | S. cerevisiae deletion strains, locus YER133W, strain GLC7, active compounds read low 0.957 | S. cerevisiae deletion strains, locus YFL009W, strain cdc4, active compounds read low 0.951 | S. cerevisiae deletion strains, locus YFL029C, strain CAK1, active compounds read low 0.962 | S. cerevisiae deletion strains, locus YFR003C, strain YPI1, active compounds read low 0.988 | S. cerevisiae deletion strains, locus YFR019W, strain FAB1, active compounds read low 0.921 | S. cerevisiae deletion strains, locus YFR028C, strain CDC14, active compounds read low 0.961 | S. cerevisiae deletion strains, locus YGR040W, strain KSS1, active compounds read low 0.94 | S. cerevisiae deletion strains, locus YGR052W, strain FMP48, active compounds read low 0.93 | S. cerevisiae deletion strains, locus YGR092W, strain DBF2, active compounds read low 0.743 | S. cerevisiae deletion strains, locus YHR079C, strain IRE1, active compounds read low 0.695 | S. cerevisiae deletion strains, locus YHR082C, strain KSP1, active compounds read low 0.81 | S. cerevisiae deletion strains, locus YHR205W, strain SCH9, active compounds read low 0.849 | S. cerevisiae deletion strains, locus YIL147C, strain SLN1, active compounds read low 0.966 | S. cerevisiae deletion strains, locus YJL095W, strain BCK1, active compounds read low 0.822 | S. cerevisiae deletion strains, locus YJL128C, strain PBS2, active compounds read low 0.908 | S. cerevisiae deletion strains, locus YJL157C, strain FAR1, active compounds read low 0.909 | S. cerevisiae deletion strains, locus YJR016C, strain ILV3, active compounds read low 0.981 | S. cerevisiae deletion strains, locus YJR066W, strain TOR1 (second series), active compounds read low 0.883 | S. cerevisiae deletion strains, locus YJR066W, strain TOR1, active compounds read low 0.798 | S. cerevisiae deletion strains, locus YKL048C, strain ELM1, active compounds read low 0.943 | S. cerevisiae deletion strains, locus YKL067W, strain YNK1, active compounds read low 0.899 | S. cerevisiae deletion strains, locus YKL101W, strain HSL1, active compounds read low 0.878 | S. cerevisiae deletion strains, locus YKL193C, strain SDS22, active compounds read low 0.98 | S. cerevisiae deletion strains, locus YKL203C, strain TOR2, active compounds read low 1.01 | S. cerevisiae deletion strains, locus YLR133W, strain CKI1, active compounds read low 0.911 | S. cerevisiae deletion strains, locus YLR403W, strain SFP1, active compounds read low 0.925 | S. cerevisiae deletion strains, locus YML070W, strain DAK1, active compounds read low 0.872 | S. cerevisiae deletion strains, locus YMR001C, strain CDC5, active compounds read low 0.95 | S. cerevisiae deletion strains, locus YMR205C, strain PFK2 (second series), active compounds read low 0.922 | S. cerevisiae deletion strains, locus YMR277W, strain FCP1, active compounds read low 0.95 | S. cerevisiae deletion strains, locus YNL006W, strain LST8, active compounds read low 0.962 | S. cerevisiae deletion strains, locus YNL020C, strain ARK1, active compounds read low 0.903 | S. cerevisiae deletion strains, locus YNL161W, strain CBK1, active compounds read low 0.976 | S. cerevisiae deletion strains, locus YNL183C, strain NPR1, active compounds read low 0.963 | S. cerevisiae deletion strains, locus YNL207W, strain RIO2, active compounds read low 0.969 | S. cerevisiae deletion strains, locus YNL222W, strain SSU72, active compounds read low 0.969 | S. cerevisiae deletion strains, locus YNL307C, strain MCK1 (second series), active compounds read low 0.876 | S. cerevisiae deletion strains, locus YOL078W, strain AVO1, active compounds read low 0.981 | S. cerevisiae deletion strains, locus YOL136C, strain PFK27, active compounds read low 0.866 | S. cerevisiae deletion strains, locus YOR061W, strain CKA2, active compounds read low 0.91 | S. cerevisiae deletion strains, locus YOR119C, strain RIO1, active compounds read low 0.928 | S. cerevisiae deletion strains, locus YOR231W, strain MKK1, active compounds read low 0.791 | S. cerevisiae deletion strains, locus YOR329C, strain SCD5, active compounds read low 0.981 | S. cerevisiae deletion strains, locus YPL031C, strain PHO85, active compounds read low 0.908 | S. cerevisiae deletion strains, locus YPL153C, strain RAD53, active compounds read low 0.877 | S. cerevisiae deletion strains, locus YPL204W, strain HRR25, active compounds read low 0.883 | S. cerevisiae deletion strains, locus YPL209C, strain IPL1, active compounds read low 0.972 | S. cerevisiae deletion strains, locus YPR025C, strain CCL1, active compounds read low 0.979 | S. cerevisiae deletion strains, locus YPR106W, strain ISR1, active compounds read low 0.969 | S. cerevisiae deletion strains, locus YPR111W, strain DBF20, active compounds read low 0.935 | S. cerevisiae deletion strains, strain NNK1, active compounds read low 0.951 | S. cerevisiae deletion strains, strain TSCII, active compounds read low 0.958
active: [7] 0.611 | S. cerevisiae deletion strains, locus YLR113W, strain HOG1, active compounds read low 0.778 | S. cerevisiae deletion strains, locus YPL256C, strain CLN2, active compounds read low 0.844

Cc1cc(NS(=O)(=O)c2ccc(NC(=O)c3ccccc3)cc2)no1
inactive: [1] 0.988 | [2] 0.995 | [3] 0.979 | [4] 1.03 | [5] 1.03 | [6] 0.984 | [7] 1.03 | [8] 1.01 | [9] 0.983 | [10] 0.992 | [12] 1.02 | [13] 1.02 | [14] 1.05 | [15] 0.986 | [16] 1.02 | [17] 1.01 | [18] 0.916 | [19] 1.03 | [29] 1 | [20] 1 | [21] 1 | [22] 1.01 | [23] 1 | [24] 1.03 | [25] 1.02 | [26] 0.991

Source: PubChem BioAssay AID1159580 (chemical genetic matrix, 2015)
